Data on 40 compounds can be found in ChEMBL document CHEMBL1157539, “Thousands of chemical starting points for antimalarial lead identification” (Nature, 2010).

SMILES strings stand for the structures.

One test has as its system Plasmodium falciparum. The test is described as follows: GSK_TCMDC: Inhibition of Plasmodium falciparum Dd2 in whole red blood cells, using parasite LDH activity as an index of growth. Test compounds present at 2uM. Format: functional.
The compound `O=C(Nc1ccc(Cn2nc(Cl)c(N3CCCNCC3)cc2=O)cc1)c1ccc(-c2ccccc2)cc1.O=C(O)C(F)(F)F` registered an Inhibition of 35%.
`CCc1cc(=O)[nH]c(-n2nc(C)cc2NC(=O)CC(c2ccccc2)c2ccccc2)n1` yielded an Inhibition of 75%.
On the same count and under the same terms, the value for `Cc1nc(NC(=N)N)nc2cc3c(cc12)CCC3.Cl` was 58%.
Compound `Cn1cc(C2CCN(CCCCNC(=O)c3ccc(-c4ccc(C(F)(F)F)cc4)c(CO)c3)CC2)c2ccccc21` showed an Inhibition of 16%.
Take `Cc1[nH]c(C)c(-c2ccc(Nc3ccc(C(F)(F)F)cn3)cc2)c(=O)c1Br`: the Inhibition came to 98%.
The compound `CC1CN(c2cnn(C/C=C/c3ccc(NC(=O)c4ccc([N+](=O)[O-])cc4)cc3)c(=O)c2Cl)CC(C)N1.O=C(O)C(F)(F)F` (stereo not drawn) had an Inhibition of 38%.
Same read-out and setting: the value for `Cc1ccc(S(=O)(=O)n2cc(-c3ccnc(N)c3)c3cc(Br)cnc32)cc1` was 31%; that for `CN1CCN(Cc2cccc(-c3ccc4c(Nc5ccc(Oc6cccnc6)cc5)ccnc4c3)c2)CC1` was 100%; that for `Cc1cc2c(cc1C(F)(F)F)N(C(=O)Nc1cc(C(=O)NCCN(C)C)cc(C(F)(F)F)c1)CC2` was 50%.
`O=C(NCCc1ccc(F)cc1)c1ccc(N2CCN(c3ccncc3)CC2)nc1.O=C(O)C(F)(F)F` registered an Inhibition of 3%.
`Cc1cccc2nc(-c3ccc(-c4cccc(NCc5cn6cccnc6n5)c4)cc3)[nH]c12` came in with an Inhibition of 63%.
The compound `Cn1cc(C2CCN(CCCCNC(=O)c3sc(-c4ccc(C(F)(F)F)cc4)nc3CO)CC2)c2ccccc21` yielded an Inhibition of 15%.
`Oc1cc(Nc2ccnc3cc(I)ccc23)c(F)cc1Cl`: the Inhibition is listed as 77%.

Another test deals with HepG2. Kind of test: GSK_TCMDC: Percent inhibition of human HepG2 cell line. Test compounds present at 10uM. The format is functional.
Consider `CS(=O)(=O)c1ccc(CNCc2ccc(-c3cccc(-c4nc5cc(F)ccc5[nH]4)c3)cc2)cc1.O=C(O)C(F)(F)F`, for which the Inhibition was 33%.
Compound `Cc1cc2c(cc1C(F)(F)F)N(C(=O)Nc1cccc(C(=O)NC3CCN(Cc4ccccc4)CC3)c1)CC2` showed an Inhibition of 19%.
Compound `COc1ccc2ncc(F)c(CCN3CCC(NCc4ccc5c(c4)CCO5)CC3)c2n1.Cl` came in with an Inhibition of 20%.
On the same count and under the same terms, the figure for `COc1ccc(C2C(C(=O)Nc3ccc(C)cc3Br)c3ccccc3C(=O)N2C)cc1` (stereo not drawn) is 4%; for `O=C(NC(c1ccc(Cl)cc1)c1ccc2cccnc2c1O)c1ccccc1` (stereo not drawn) it is 44%; for `CCOC(=O)c1ccc(NC(=O)Nc2cccc(-c3ccc(-c4nc5cc(C(F)(F)F)ccc5[nH]4)cc3)c2)cc1` it is 62%.
`CN(C)CCNC(=O)c1csc(Nc2ccc(Cl)c(Cl)c2)n1` displayed an Inhibition of 4%.
`Cl.O=S(=O)(c1cccc(F)c1)c1ccc(Nc2ncnc3cc(Br)sc23)cc1Cl` showed an Inhibition of 20%.
`Clc1ccc(/N=C(/NCCCCCCCN/C(=N\c2ccc(Cl)cc2)Nc2ccc(Cl)cc2)Nc2ccc(Cl)cc2)cc1` gave an Inhibition of 100%.
Compound `CCCCCCOc1ccc(C(=O)NCCCC2CCN(CCCCCNC(=O)C=Cc3ccc(Cl)c(Cl)c3)CC2)cc1` registered an Inhibition of 22%.
In turn, `Cl.N=C(N)Nc1ccc(OCCCCCOc2ccc(NC(=N)N)cc2)cc1` had an Inhibition of 12%.
In turn, `COc1ccc(CNCc2ccccc2)cc1-c1ccc(S(=O)(=O)NCCN2CCCC2)cc1.O=C(O)C(F)(F)F` gave an Inhibition of 38%.
`OC1=C2C(=Nc3ccccc3SC2c2ccccc2)c2ccccc21` (stereo not drawn) registered an Inhibition of 5%.
In the case of `COc1ccc2[nH]c(C)cc(=NN=Cc3ccccc3Cl)c2c1`, the Inhibition was found to be 0%.
For the compound `O=C(O)C(F)(F)F.OCC1CCN(Cc2ccc(-c3ccc(-c4nc5ccccc5[nH]4)cc3)cc2)CC1`, the Inhibition is recorded as 37%.
In the case of `CC(C)C1=C[C@H]2C[C@]3(C4OCCO4)[C@@H]4CC[C@@H](C)[C@H]4C[C@@]2(C(=O)OCC2COCO2)[C@]13C(=O)OC(c1ccccc1)c1ccccc1` (stereo partly drawn), the Inhibition was 2%.
Same read-out and setting: the value for `O=C(Cc1ccc(NC(=O)c2ccc(O)c(-c3ccc(Cl)c(Cl)c3)c2)cc1)NCCc1ccc(Cl)c(Cl)c1` was 0%; that for `CNCc1ccc(-c2ccc3ccnc(N)c3c2)cc1` was 46%; that for `COc1ccc(-c2cccc(NC(=O)c3cccc(C#N)c3)c2)cc1CN1CCNCC1.O=C(O)C(F)(F)F` was 27%.
In turn, `c1ccc2c(CNc3nc(NCC4CCCCC4)nc4[nH]cnc34)cccc2c1` returned an Inhibition of 0%.
`Cc1ccc(-c2nc3cc(C(=O)NC4CCC(N5CCCc6ccc(C#N)cc6C5)CC4)ccc3[nH]2)cc1` (stereo not drawn) had an Inhibition of 23%.
With `Cc1ccc(-c2cc(C(=O)Nc3ccc(S(=O)(=O)N4CCCC(C)C4)cc3)[nH]n2)c(O)c1` (stereo not drawn), the Inhibition is reported as 32%.
The same measure, in the same setting: the value for `Oc1ccc(Br)cc1-c1nc2ccc(Cl)cc2nc1-c1cc(Br)ccc1O` was 0%; that for `COc1cc(F)c2ncc(Cl)c(C(O)CN3CCC(NC(=O)c4ccc5c(c4)NC(=O)CS5)CC3)c2c1.Cl` (stereo not drawn) was 15%.
`O=C(Nc1cccc(C(F)(F)F)c1)c1cccc(S(=O)(=O)NCC2CCCN2CC2CCCCC2)c1.O=C(O)C(F)(F)F` (stereo not drawn) registered an Inhibition of 6%.
With `CN(C)CCCNCc1ccc(-c2ccc(F)c(Cl)c2)o1.Cl`, the Inhibition is recorded as 29%.
Consider `COc1cc(C(=O)N2CCN(C(C)C)CC2)ccc1CN(C)CCCCN1CCN(c2cccc(Cl)c2Cl)CC1.Cl`, for which the Inhibition turned out to be 79%.
Regarding `O=C(Nc1ccc(Cn2nc(Cl)c(N3CCCNCC3)cc2=O)cc1)c1ccc(-c2ccccc2)cc1.O=C(O)C(F)(F)F`, the Inhibition is 93%.
`CCc1cc(=O)[nH]c(-n2nc(C)cc2NC(=O)CC(c2ccccc2)c2ccccc2)n1` had an Inhibition of 37%.
`Cc1nc(NC(=N)N)nc2cc3c(cc12)CCC3.Cl` had an Inhibition of 17%.
In turn, `Cn1cc(C2CCN(CCCCNC(=O)c3ccc(-c4ccc(C(F)(F)F)cc4)c(CO)c3)CC2)c2ccccc21` showed an Inhibition of 67%.
`Cc1[nH]c(C)c(-c2ccc(Nc3ccc(C(F)(F)F)cn3)cc2)c(=O)c1Br`: the Inhibition is 30%.
On to `CC1CN(c2cnn(C/C=C/c3ccc(NC(=O)c4ccc([N+](=O)[O-])cc4)cc3)c(=O)c2Cl)CC(C)N1.O=C(O)C(F)(F)F` (stereo not drawn), for which the Inhibition was found to be 22%.
In turn, `Cc1ccc(S(=O)(=O)n2cc(-c3ccnc(N)c3)c3cc(Br)cnc32)cc1` yielded an Inhibition of 8%.
In turn, `CN1CCN(Cc2cccc(-c3ccc4c(Nc5ccc(Oc6cccnc6)cc5)ccnc4c3)c2)CC1` came in with an Inhibition of 15%.
In turn, `Cc1cc2c(cc1C(F)(F)F)N(C(=O)Nc1cc(C(=O)NCCN(C)C)cc(C(F)(F)F)c1)CC2` yielded an Inhibition of 19%.
In turn, `O=C(NCCc1ccc(F)cc1)c1ccc(N2CCN(c3ccncc3)CC2)nc1.O=C(O)C(F)(F)F` yielded an Inhibition of 1%.
Still for that read-out and setting: the figure for `Cc1cccc2nc(-c3ccc(-c4cccc(NCc5cn6cccnc6n5)c4)cc3)[nH]c12` is 9%.
Consider `Cn1cc(C2CCN(CCCCNC(=O)c3sc(-c4ccc(C(F)(F)F)cc4)nc3CO)CC2)c2ccccc21`, for which the Inhibition is recorded as 46%.
Compound `Oc1cc(Nc2ccnc3cc(I)ccc23)c(F)cc1Cl` came in with an Inhibition of 0%.

By Inhibition is commonly meant the relative decrease from the control value, in per cent. Read a high Inhibition as strong suppression.
